Test [1] is described as follows: inhibitors of TNFa-induced NFkB p65 translocation, primary screen, imaging, HUVEC, MLSMR starter and 10KST1 sets (AID 438;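 active means inhibition above 20% together with a positive visual image hit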;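 further: compound added about 3h40 before a 20 min TNFalpha stimulation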;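 on inhibition: signal is the nuclear over cytoplasmic p65 intensity ratio per well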). Conditions: HUVEC TNFa-induced p65 nuclear translocation; cell count: measured here: nuclei count (cytotoxicity indicator), at 2.08 µM; inhibition: at 2 µM, stronger effect = higher value, 0% TNFa-plus-vehicle, 100% no-TNFa wells.
Test [2] can be described thus: reduction of polyQ htt aggregates in cells – imaging, exon1htt(103Q)mCFP cells, high-content imaging, primary screen (AID 483;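 active means visual image review flags a hit and inhibition of aggregation exceeds 20%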;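 further: compound exposure lasted 3 days before fixation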;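 on nuclei count: percent of the per-plate median nuclei count of sample wells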). Conditions: exon1htt(103Q)mCFP cell line, aggregate imaging, at 2 µM; inhibition of aggregation: stronger effect = higher value; nuclei count: measured here: cell count, toxicity.
Test [3] is described as follows: endothelial E-selectin expression blockers – imaging, HUVEC, immunofluorescence, MLSMR starter and 10KST1 sets, primary screen (AID 487;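 active means visually confirmed hit in the image check and inhibition above 20%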;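 on inhibition: signal is fraction of cell area covered by stained E-selectin grains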;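 on nuclei count: 100% = median nuclei count of all wells on the same plate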). The settings on record: HUVEC TNFalpha-induced E-selectin immunofluorescence imaging, at 2 µM; inhibition: stronger effect = higher value; nuclei count: measured here: cell number, toxicity.
For test [4], the target named is Voltage-gated potassium channel subunit beta-2 (Rattus norvegicus) (UniProt P62483). Nature of the test: inhibitors of rat Kvbeta2 reductase activity – biochemical, NADPH fluorescence, primary screen (AID 622).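 Further: slope of raw intensity against log time taken from 70 to 1610 s.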 Conditions: recombinant KvBeta, 4-cyanobenzaldehyde reduction, at 10 µM, stronger effect = higher value.
Voltage-gated potassium channel subunit beta-2 (Rattus norvegicus), sequence (P62483 whole entry, looked up): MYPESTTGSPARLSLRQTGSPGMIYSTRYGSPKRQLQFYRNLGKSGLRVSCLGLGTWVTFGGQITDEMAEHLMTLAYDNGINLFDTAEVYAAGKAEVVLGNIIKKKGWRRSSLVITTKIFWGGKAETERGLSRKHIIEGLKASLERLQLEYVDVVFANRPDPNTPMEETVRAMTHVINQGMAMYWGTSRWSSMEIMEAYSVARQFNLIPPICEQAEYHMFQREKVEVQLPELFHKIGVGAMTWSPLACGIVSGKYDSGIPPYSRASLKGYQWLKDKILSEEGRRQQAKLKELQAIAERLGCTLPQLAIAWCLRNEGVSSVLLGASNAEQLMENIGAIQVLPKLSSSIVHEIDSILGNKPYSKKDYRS
For test [5] the target is unchanged. Description: enhancers of rat Kvbeta2 NADPH turnover – biochemical, NADPH fluorescence, primary screen (AID 623;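 active means NADPH fluorescence slope more negative than the mean of all samples by about 3 SD, 99.7% confidence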;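 further: fluorescence intensity change per second fitted from 20 to 320 s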). The settings on record: Recombinant KvBeta, NADPH fluorescence decrease slope, 10 min; at 10 µM; stronger effect = lower value.
Test [6] has as its target Alpha-2C adrenergic receptor (Homo sapiens) (UniProt P18825). Nature of the test: compounds altering alpha2C-coupled GIRK flux – cell-based, HEK293 alpha2C/GIRK1/2, thallium flux, primary screen (AID 624;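 active means fluorescence slope after compound addition differing from the mean of all screened samples at 99.7% confidence, in either direction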;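 further: slope of fluorescence ratio to pre-addition baseline per second over 15 to 24 s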). Conditions: thallium flux BTC fluorescence, at 10 µM, actives lie on both sides.
Test [7] is described as follows: blockers of RIG-like receptor reporter activation – cell-based, Sendai virus stimulus, luciferase, 10K MLSCN set, TLR/RLR signaling modifier project, primary screen (AID 602276;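 active means inhibition at or above 50% at 10 µM; inactive means inhibition below 50%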;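 further: firefly luciferase from ISG56 promoter only with Renilla not read in this screen; 0% = Sendai virus plus DMSO and 100% = medium plus DMSO without virus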). The settings on record: HEK293 RL24 IRF3 luciferase reporter, at 10 µM, stronger effect = higher value. For orientation: A reporter such as luciferase makes a cellular process visible.
Test [8] is described as follows: TLR3 IRF3 reporter activation blockers – cell-based, poly I:C stimulus, luciferase, 10K MLSCN set, primary screen (AID 602277;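 active means inhibition of the reporter signal at or above 50%; inactive means inhibition below 50%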). The settings on record: HEK293-TLR3 RL24 IRF3 luciferase reporter, at 10 µM, stronger effect = higher value.

Structures are written as SMILES. Calls of active or inactive are those of the source.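 How the source made its calls, unless noted: active means fluorescence slope higher than the sample average by over 3 SD (cut at about -0.22 in these data, passing the limit was not always enough); inactive means the rest.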

Alpha-2C adrenergic receptor (Homo sapiens), sequence (P18825 whole entry, looked up): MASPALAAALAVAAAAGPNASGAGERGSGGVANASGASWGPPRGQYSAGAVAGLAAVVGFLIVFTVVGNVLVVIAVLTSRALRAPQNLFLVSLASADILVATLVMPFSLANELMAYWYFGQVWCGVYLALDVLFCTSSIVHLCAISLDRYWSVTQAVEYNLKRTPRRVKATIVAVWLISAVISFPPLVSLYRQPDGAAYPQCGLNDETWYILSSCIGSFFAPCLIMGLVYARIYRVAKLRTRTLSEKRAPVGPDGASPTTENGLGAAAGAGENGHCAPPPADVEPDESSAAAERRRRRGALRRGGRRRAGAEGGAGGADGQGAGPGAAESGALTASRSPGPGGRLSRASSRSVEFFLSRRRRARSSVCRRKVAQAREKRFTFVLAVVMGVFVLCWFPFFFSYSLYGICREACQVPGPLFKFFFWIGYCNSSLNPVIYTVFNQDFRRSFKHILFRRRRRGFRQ

Regarding `c1ccc2c(Cn3ccnc3)c[nH]c2c1`, the cell count in test [1] amounted to 410. Besides, the inhibition – broadly, the relative decrease from the control value, in per cent – in test [1] is 6.5% (inactive); in test [3] it was -12.3% (inactive); in test [7], 6.54% (inactive); in test [8], 38.9% (inactive). For the same molecule, in test [2], the inhibition of aggregation is -17.6% (inactive). Further, the nuclei count was found to be 90% in test [2] and 96.2% in test [3]. Further, in test [4], the fluorescence slope was -0.414 (inactive). In addition, in test [5], the NADPH fluorescence slope is -0.000163 (inactive). The slope in test [6] is 0.00685 (inactive).

Take `CCc1nnc(NC(=O)C2Cc3ccccc3CN2S(=O)(=O)c2cccs2)s1` (stereo not drawn): the cell count in test [1] turned out to be 521. Further, the inhibition in test [1] was -10.2% (inactive); in test [3] it was -57.1% (inactive); in test [7] it was -21.3% (inactive); in test [8], -50.1% (inactive). Moreover, the inhibition of aggregation in test [2] is -27.6% (inactive). For the same molecule, the figures for the nuclei count in test [2] and in test [3] were 116% and 117%, respectively. Besides, the fluorescence slope in test [4] is -0.482 (inactive). In test [5], the NADPH fluorescence slope was -2.6e-05 (inactive). For the same molecule, in test [6], the slope is 0.00706 (inactive).

Regarding `O=C(CSc1nnc(CNC(=O)c2cccs2)o1)NCCc1ccccc1`, in test [1], the cell count was 644. The inhibition in test [1] was -2.2% (inactive); in test [3], -25.7% (inactive); in test [7], 18.5% (inactive); in test [8], 16.6% (inactive). Also, the inhibition of aggregation in test [2] was -14.6% (inactive). In addition, the nuclei count was found to be 82.7% in test [2] and 115% in test [3]. Further, the fluorescence slope in test [4] was -0.375 (inactive). In addition, the NADPH fluorescence slope in test [5] was -4.4e-05 (inactive). The slope in test [6] is 0.00483 (inactive).

On to `Cc1ccc(NC2=NCC(=O)N2c2ccc3c(c2)OCCO3)c(C)c1`, for which the cell count in test [1] stood at 463. Moreover, the inhibition in test [1] was -14.4% (inactive); in test [3], -20.7% (inactive); in test [7] it was 5.69% (inactive); in test [8], 7.01% (inactive). Further, the inhibition of aggregation in test [2] is -2.6% (inactive). The values for the nuclei count in test [2] and in test [3] were 116% and 97.3%, respectively. For the same molecule, the fluorescence slope in test [4] was -0.498 (inactive). The NADPH fluorescence slope in test [5] is -3.6e-05 (inactive). Besides, in test [6], the slope was 0.00458 (inactive).

In the case of `C=CCn1c(COc2ccc(Cl)cc2)nnc1SCC(=O)N1CC(=O)Nc2ccccc21`, in test [1], the cell count came to 315. Besides, the inhibition in test [1] is 1.9% (inactive); in test [3] it was -6.5% (inactive); in test [7] it was 3.41% (inactive); in test [8], 4.64% (inactive). Also, the inhibition of aggregation in test [2] was -0.9% (inactive). Moreover, the nuclei count in test [2] is 104%; in test [3] it was 110%. In test [4], the fluorescence slope was -0.425 (inactive). Moreover, the NADPH fluorescence slope in test [5] is -2.1e-05 (inactive). In addition, the slope in test [6] is 0.00537 (inactive).

Take `CCN(c1ccc2c(c1)OCO2)S(=O)(=O)c1cc(Br)cc2c1N(C(=O)C1CC1)CC2`: in test [1], the cell count worked out at 341. Also, the inhibition in test [1] is -14.4% (inactive); in test [3] it was -9% (inactive); in test [7], 11.9% (inactive); in test [8], 21.6% (inactive). Moreover, the inhibition of aggregation in test [2] is 1.3% (inactive). Further, the nuclei count amounted to 99.8% in test [2] and 147% in test [3]. Besides, the fluorescence slope in test [4] is -0.525 (inactive). Moreover, the NADPH fluorescence slope in test [5] was -0.000116 (inactive). Besides, the slope in test [6] is 0.00411 (inactive).

As for `CCOC(=O)c1ccc(NC(=O)CCc2nc(-c3cccc(C)c3)no2)cc1`, the cell count in test [1] was determined as 387. Moreover, the inhibition in test [1] was 12.6% (inactive); in test [3], -1% (inactive); in test [7], -14.6% (inactive); in test [8] it was -24% (inactive). In test [2], the inhibition of aggregation was -10.1% (inactive). For the same molecule, the figures for the nuclei count in test [2] and in test [3] were 102% and 100%, respectively. For the same molecule, the fluorescence slope in test [4] was -0.565 (inactive). For the same molecule, the NADPH fluorescence slope in test [5] is -6.8e-05 (inactive). For the same molecule, in test [6], the slope was 0.00651 (inactive).

Turning to `N#CC1=C(N)N(c2ccc(Oc3ccccc3)cc2)C(=O)C1`, the cell count in test [1] was 546. Moreover, the inhibition in test [1] is -3.8% (inactive); in test [3], -5.8% (inactive); in test [7], 5.59% (inactive); in test [8], -5.96% (inactive). Besides, the inhibition of aggregation in test [2] was -0.2% (inactive). In addition, the results for the nuclei count in test [2] and in test [3] were 119% and 128%, respectively. Further, in test [4], the fluorescence slope was -0.481 (inactive). Besides, the NADPH fluorescence slope in test [5] was -5.5e-05 (inactive). Further, the slope in test [6] was 0.00638 (inactive).

Turning to `COc1ccc(S(=O)(=O)N2CCC(C(=O)Nc3c(F)cccc3F)CC2)cc1`, in test [1], the cell count amounted to 741. Moreover, the inhibition in test [1] was -9.2% (inactive); in test [3], -55.4% (inactive); in test [7], -10.2% (inactive); in test [8], 1.61% (inactive). The inhibition of aggregation in test [2] was 7% (inactive). Besides, the figures for the nuclei count in test [2] and in test [3] were 108% and 126%, respectively. In addition, the fluorescence slope in test [4] is -0.392 (inactive). Further, the NADPH fluorescence slope in test [5] was 3.8e-05 (inactive). Also, the slope in test [6] is 0.00504 (inactive).

Consider `CCc1nnc(NC(=O)c2ccc(S(=O)(=O)N(CC(C)C)CC(C)C)cc2)o1`, for which the cell count in test [1] worked out at 415. Also, the inhibition is -1.4% (inactive) in test [1], 12.8% (inactive) in test [3], 8.12% (inactive) in test [7] and 15.2% (inactive) in test [8]. In addition, the inhibition of aggregation in test [2] was 2.2% (inactive). The values for the nuclei count in test [2] and in test [3] were 94.8% and 81.5%, respectively. In addition, the fluorescence slope in test [4] is -0.507 (inactive). Moreover, in test [5], the NADPH fluorescence slope is -1.1e-05 (inactive). For the same molecule, in test [6], the slope was 0.00793 (inactive).

Regarding `O=S1(=O)C=C(Oc2ccc(F)cc2)c2ccccc21`, the cell count in test [1] amounted to 377. Besides, the inhibition in test [1] was -2.7% (inactive); in test [3], -0.9% (inactive); in test [7] it was 5.55% (inactive); in test [8] it was 7.32% (inactive). Also, in test [2], the inhibition of aggregation was -8.6% (inactive). Further, the nuclei count came out at 108% in test [2] and 111% in test [3]. For the same molecule, the fluorescence slope in test [4] was -0.321 (inactive). Moreover, in test [5], the NADPH fluorescence slope is -7.4e-05 (inactive). Besides, the slope in test [6] is 0.00496 (inactive).

Turning to `O=C(O)C1CCCN(S(=O)(=O)c2ccc(Cl)s2)C1` (stereo not drawn), the cell count in test [1] was 609. Moreover, the inhibition was -7.1% (inactive) in test [1], -43.3% (inactive) in test [3], 10.1% (inactive) in test [7] and 33.8% (inactive) in test [8]. Further, the inhibition of aggregation in test [2] is 13.3% (inactive). The nuclei count in test [2] came out at 88.8%; in test [3] it was 116%. Further, the fluorescence slope in test [4] is -0.558 (inactive). Also, the NADPH fluorescence slope in test [5] is -2.9e-05 (inactive). Further, the slope in test [6] is 0.00655 (inactive).

As for `Cc1onc(-c2ccccc2)c1C(=O)Nc1ccc(S(=O)(=O)N2CCCCC2)cc1`, the cell count in test [1] worked out at 786. In addition, the inhibition in test [1] is 7.8% (inactive); in test [3], -35.5% (inactive); in test [7] it was 15.1% (inactive); in test [8] it was 32.9% (inactive). In addition, the inhibition of aggregation in test [2] was -10.9% (inactive). Further, the nuclei count amounted to 97.3% in test [2] and 108% in test [3]. Besides, the fluorescence slope in test [4] is -0.599 (inactive). Besides, in test [5], the NADPH fluorescence slope is -5.5e-06 (inactive). The slope in test [6] was 0.00592 (inactive).
